In the library only some 3.1% were active in any assay of this set; here they are far more common.
PLK1 PBD inh – qHTS for Inhibitors of PLK1-PDB (polo-like kinase 1 - polo-box domain): Primary Screen. Plk1 PBD binding of FITC phosphopeptide, fluorescence polarization. Potency, µM, without a hit: max response, negative = inhibition, usual class: inhibitors. 360,000 tested, 2.8% active. AID 720504, 2013; further: potency means the concentration at half of the fitted maximal effect; series mostly up to about 57 µM; nearly all actives have a fitted effect of over 65% in size
GLS inh – qHTS for Inhibitors of Glutaminase (GLS) | GLS enzymatic activity, qHTS titration | Potency, µM (top dose mostly 45.5 µM), without a hit: at the highest dose activity change, negative = inhibition, usual class: inhibitors | 410,000 tested, 0.21% active | AID 624170, 2012; further: potency means the concentration at half of the fitted maximal effect
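hKGA in 45 mM KH2PO4 pH 8.2, 0.02% Tween-20 with pin-transferred compounds; 1 mM L-glutamine (stock) plus glutamate oxidase/HRP/Amplex Red coupling added. Fluorescence read initially and after 30 min at RT.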
GCN5L2 inh – qHTS Assay for Inhibitors of GCN5L2. AID 504327, 2011. GCN5L2 HAT assay, ThioGlo1 CoA-SH fluorescence. Histone acetyltransferase KAT2A (Homo sapiens), Q92830. Potency, µM (highest dose often 58.9 µM), for the others: top-dose activity change, negative = inhibition, most hits filed as inhibitors. 390,000 tested, 0.21% active; further: potency means the concentration at half of the fitted maximal effect
Target sequence (Q92830 whole entry, looked up): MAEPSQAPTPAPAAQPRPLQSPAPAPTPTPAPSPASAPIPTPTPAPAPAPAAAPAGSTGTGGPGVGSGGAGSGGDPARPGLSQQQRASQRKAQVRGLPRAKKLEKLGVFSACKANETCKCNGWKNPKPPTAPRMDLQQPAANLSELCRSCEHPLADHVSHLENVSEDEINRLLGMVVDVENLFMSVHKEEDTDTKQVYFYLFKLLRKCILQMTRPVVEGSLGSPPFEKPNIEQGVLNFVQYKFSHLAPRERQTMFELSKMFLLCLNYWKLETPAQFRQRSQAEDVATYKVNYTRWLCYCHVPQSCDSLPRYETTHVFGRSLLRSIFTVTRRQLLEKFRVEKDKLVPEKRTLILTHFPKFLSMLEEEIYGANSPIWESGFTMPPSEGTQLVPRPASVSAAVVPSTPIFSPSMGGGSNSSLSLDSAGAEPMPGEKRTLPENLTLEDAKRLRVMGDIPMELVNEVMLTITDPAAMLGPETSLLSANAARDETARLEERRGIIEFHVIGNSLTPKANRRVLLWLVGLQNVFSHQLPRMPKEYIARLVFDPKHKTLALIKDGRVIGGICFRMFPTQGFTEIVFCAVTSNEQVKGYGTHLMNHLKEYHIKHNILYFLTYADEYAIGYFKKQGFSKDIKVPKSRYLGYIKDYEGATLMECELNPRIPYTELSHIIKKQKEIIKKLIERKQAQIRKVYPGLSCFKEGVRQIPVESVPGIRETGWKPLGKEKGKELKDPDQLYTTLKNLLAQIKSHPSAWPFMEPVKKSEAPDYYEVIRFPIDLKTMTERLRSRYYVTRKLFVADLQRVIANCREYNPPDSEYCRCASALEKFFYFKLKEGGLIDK
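GCN5L2 (20nM final) in 50mM HEPES, 0.1mM EDTA pH 7.5, 0.01% Tween-20 was preincubated 15 min at room temperature with compound, then given ThioGlo1 (50uM), H3(1-25) peptide (75uM) and acetyl-CoA (70uM); CoA-thiol fluorescence (Ex340/Em540) was read at 0 and 20 min.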
PI4K2A block – qHTS for small molecular inhibitors of PI4K2A | 420,000 tested, 0.13% active | activity change, negative = inhibition, % at 76.9 µM | Phosphatidylinositol 4-kinase type 2-alpha (Homo sapiens), Q9BTU6 | purified PI4K2A, ADP-Glo luminescence, 1 h; stronger effect = lower value; in the data active means activity change below about -50%; inconclusive means mostly about -30% to -49%;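 further: -100% = wells without enzyme as full effect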
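PI4K2A activity was measured by ADP-Glo luminescence: enzyme (4 ug/mL stock) and phosphatidylinositol (1.2 mM stock) in Tris pH 7.5/MgCl2/EGTA/Triton X-100 buffer were reacted with ATP (300 microM stock) for one hour at ambient temperature.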
VDR inh – Inhibitors of the vitamin D receptor (VDR): qHTS. Vitamin D3 receptor (Homo sapiens), P11473. VDR-SRC2-3 peptide fluorescence polarization, 2 h. 400,000 tested, 0.93% active. AID 504847, 2011. Potency, µM, for inactives: max response, negative = inhibition, usual class: inhibitors; further: potency means the concentration at half of the fitted maximal effect
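After 23 nl compound addition and a short centrifugation, plates sat for 2 hours at ambient temperature; polarization of fluorescence then indicated loss of VDR binding to peptide SRC2-3.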
* hit, by the source's call. Unless noted, the call rests on the fitted dose curve; in most records, active means well fitted curve in the direction sought with a large enough effect; inconclusive means small, poorly fitted or top-dose-only effect, or another doubt; inactive means no such curve, though single readings can be large; an effect the other way counts as inactive or inconclusive. Unless noted, on the % scale 0 is the no-effect control and ±100 the full control effect.

For COc1ccc(S(=O)(=O)N(C)C[C@@H]2Oc3c(NC(=O)Nc4ccccc4)cccc3C(=O)N([C@@H](C)CO)C[C@H]2C)cc1 the results were PI4K2A block -2.
For COc1ccccc1-n1cnnc1SCC(=O)Nc1ncc(Cl)cc1Cl the results were PLK1 PBD inh 30µM*, GLS inh 2%, GCN5L2 inh -2%, PI4K2A block -4 and VDR inh -18%.
`O=C1N2CCCc3cccc(c32)C12Nc1ccccc1S2` (stereo unspecified) gave PLK1 PBD inh 24µM*, GLS inh 8%, GCN5L2 inh 0%, PI4K2A block 2 and VDR inh 6%.
For COc1cc(-c2nc(S(=O)(=O)c3ccc(Cl)cc3)c(N3CCOCC3)o2)cc(OC)c1OC the results were PLK1 PBD inh -4%, GLS inh 3%, GCN5L2 inh -1%, PI4K2A block -8 and VDR inh -17%.
O=C(N/N=C\c1ccccc1O)c1ccccc1O was read as GCN5L2 inh inconclusive and VDR inh -1%.
`O=c1/c(=C/c2ccc(O)c([N+](=O)[O-])c2)sc2nc3ccccc3n12` gave PLK1 PBD inh inconclusive, GLS inh 0%, GCN5L2 inh -2%, PI4K2A block 2 and VDR inh 17%.
For CCNc1ncc2nc(-c3ccc(OC)cc3)c(=O)n(-c3ccc(OC)cc3)c2n1 the results were GCN5L2 inh -29% and VDR inh -1%.
CCc1ccc(CCNC(=O)OC2CC3CC2[C@H]2CCCCN2C3)cc1 (stereo partly specified) was read as PI4K2A block 0.
Screening O=C(COC(=O)CNC(=O)C1CCCCC1)NC1CCCC1 returned VDR inh 8%.
For COc1cccc(N(CC(=O)N2CCOCC2)S(C)(=O)=O)c1 the results were PLK1 PBD inh -15%, GLS inh 4%, GCN5L2 inh -20%, PI4K2A block -4 and VDR inh -20%.
For CC(C)CC1NC(=S)N(C2CCCCC2)C1=O (stereo unspecified) the results were PLK1 PBD inh 3µM*, GLS inh inconclusive, GCN5L2 inh 12%, PI4K2A block -2 and VDR inh -24%.
`CC1=NN(c2ccc(S(=O)(=O)O)cc2C)C(=O)C1` gave PLK1 PBD inh inconclusive, GLS inh 0%, GCN5L2 inh -3%, PI4K2A block -68* and VDR inh -25%.
COc1ccc(CCNC(=O)CC(Cc2ccc(C)cc2)C(=O)O)cc1OC (stereo unspecified) was read as PLK1 PBD inh 24µM*, GLS inh 4%, GCN5L2 inh 14%, PI4K2A block 0 and VDR inh -30%.
CNC(=O)C1C(=S)NC(N)=C(C#N)C1c1ccccc1 (stereo unspecified) was read as PLK1 PBD inh 27µM*, GLS inh -26%, GCN5L2 inh 4%, PI4K2A block -22 and VDR inh 20µM*.
NC(=O)CCC1NC(=O)C(Cc2ccccc2)NC(=O)C(Cc2ccc(O)cc2)NC(=O)CCSSCC(C(=O)N2CCCC2C(=O)NC(CCCN=C(N)N)C(=O)NCC(N)=O)NC(=O)C(CC(N)=O)NC1=O (stereo unspecified) was read as GLS inh 23%, GCN5L2 inh -11% and VDR inh -16%.
Screening COC(=O)[C@]12C[C@H](CC(=O)NCCCCc3ccccc3)C(=O)N(Cc3ccco3)C1=C[C@H](C1CCCC1)O[C@@H]2C returned PI4K2A block 1.
O=S(=O)(Nc1nc(-c2sccc2Cl)cs1)c1cc(Cl)ccc1Cl was read as PLK1 PBD inh 17µM*, GLS inh 29%, GCN5L2 inh inconclusive, PI4K2A block -12 and VDR inh inconclusive.
Screening CC(C)(C)OC(=O)N1CCC(N[C@@H](Cc2ccccc2)C(=O)NCCc2c[nH]c3ccccc23)(C(=O)NC2CCCCC2)CC1 returned PI4K2A block -1.

High-throughput results: PubChem, National Center for Advancing Translational Sciences (NCATS)
